Only some compounds are listed: those with a hit (about 5.7% of all), similar ones and a draw of the others.
NPSR antagonist – qHTS Assay for Antagonists of the Neuropeptide S Receptor: cAMP Signal Transduction; Q6W5P4; CHO-NPSR cells, cAMP TR-FRET, antagonist mode; actives 1% (n = 220,000); Potency, µM (top dose mostly 38.3 µM), for the others: at the top dose activity change, negative = inhibition, actives largely listed as inhibitors; further: nearly all actives have a fitted effect of over 50% in size
RORg inh – qHTS for inhibitors of ROR gamma transcriptional activity. Drosophila S2 Gal4-RORgamma UAS-luciferase reporter, 20 h. Potency, µM (series often up to 53.6 µM), for inactives: at the highest dose activity change, negative = inhibition, hits mostly inhibitors. actives 5.4% (n = 310,000). AID 2551, 2010; further: nearly all actives have a fitted effect of over 60% in size
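A Gal4/UAS one-hybrid system in insect cells: metallothionein-promoter Gal4–ROR gamma fusion plus Photinus luciferase reporter. Copper sulfate 700 uM final, 20 hr ambient incubation, luminescent detection after 10 min with reagent.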
B2AR arrestin – qHTS assay of beta-arrestin-biased ligands of beta2-adrenergic receptor | Beta-2 adrenergic receptor (Homo sapiens), P07550 | beta-arrestin recruitment to beta2AR, cell-based reporter | Potency, µM (series often up to 46.1 µM), inactives show top-dose activation, actives largely listed as activators | actives 0.02% (n = 330,000) | AID 492947, 2010;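 further: 0% = DMSO controls and full agonism = EC100 isoproterenol or metaproterenol; nearly all actives have a fitted effect of over 65% in size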
Target sequence (P07550 whole entry, looked up): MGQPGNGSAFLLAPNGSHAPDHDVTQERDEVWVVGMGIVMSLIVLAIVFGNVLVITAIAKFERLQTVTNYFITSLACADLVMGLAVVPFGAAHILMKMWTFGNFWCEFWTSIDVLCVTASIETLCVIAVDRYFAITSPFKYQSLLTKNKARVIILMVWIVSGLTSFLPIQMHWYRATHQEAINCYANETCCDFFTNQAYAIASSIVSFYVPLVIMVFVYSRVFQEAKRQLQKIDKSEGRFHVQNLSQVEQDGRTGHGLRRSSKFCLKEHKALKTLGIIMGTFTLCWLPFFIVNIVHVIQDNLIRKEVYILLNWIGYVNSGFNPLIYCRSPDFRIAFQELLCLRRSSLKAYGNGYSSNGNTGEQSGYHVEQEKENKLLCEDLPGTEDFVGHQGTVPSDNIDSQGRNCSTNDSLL
Gal4-VP16 FLuc – VP16 counterscreen qHTS for inhibitors of ROR gamma transcriptional activity | actives 3.5% (n = 310,000) | AID 2546, 2010 | Drosophila S2 Gal4-VP16 UAS-luciferase, luminescence, 20 h | Potency, µM (highest dose often 53.6 µM), without a hit: at the highest dose activity, negative = inhibition, hits mostly inhibitors;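 further: Gal4-VP16 expression switched on by copper sulfate through the metallothionein promoter; nearly all actives have a fitted effect of over 50% in size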
* = called active by the depositor; ? = inconclusive; · = no result shown; [ ] = remark or other dose. The call rests on the fitted dose curve; in most records, active means well fitted curve in the direction sought with a large enough effect; inconclusive means small, poorly fitted or top-dose-only effect, or another doubt; inactive means no such curve, though single readings can be large; an effect the other way counts as inactive or inconclusive. Unless noted, on the % scale 0 is the no-effect control and ±100 the full control effect; potency means the concentration at half of the fitted maximal effect.

SMILES | NPSR antagonist | RORg inh | B2AR arrestin | Gal4-VP16 FLuc
NNc1ccccc1C(F)(F)F | -3.6% | -2.9% | -1.0% | ?
COc1ccc(C(=O)N/N=C/C(=O)c2ccccc2)cc1 | · | · | -0.2% | ·
Cn1nnc(NC(=S)NC(=O)c2cc3ccccc3o2)n1 | 9.6% | 1.12µM* | -0.2% | 6.31µM*
COc1ccc(OC)c(N2C(=O)CCCC2=O)c1 | · | 11.2µM* | 0.0% | 1.8%
COc1ccc(C2CC(=O)Oc3cc(C)c(Cl)c(C)c32)cc1 (centres undefined) | · | ? | -1.1% | 31.6µM*
CN1CCN(C(=S)Nc2ccccc2Cl)CC1 | -0.7%[46.1 µM] | -7.8% | 0.5% | 3.6%
CN(C)/C=N/C(=S)Nc1ccccc1F | 8.2%[46.1 µM] | -30.0% | -0.1% | -1.9%
Cc1nn(CCc2n[nH]c(=S)n2-c2ccc(F)c(Cl)c2)c(C)c1[N+](=O)[O-] | -9.3%[46.1 µM] | 7.08µM* | -0.3% | ?
CCC(C)NC(=O)c1c(N)n(/N=C/c2ccccn2)c2nc3ccccc3nc12 (centres undefined) | -14.2%[46.1 µM] | 17.8µM* | -0.5% | 3.4%
Cc1cccc(C(=O)NNC(=O)c2ccccc2)c1 | 14.1% | 16.0% | -0.5% | 3.8%
CCN1C(C)=C(C(=O)OC)C(c2ccccc2)N2C(=O)[C@](O)(C(=O)OC)CC(C(C)=O)=C12 (some centres undefined) | · | 7.3%[10 µM] | · | -1.7%[10 µM]
Cc1cc(NC(=O)CSc2ncnc3ccccc23)no1 | -6.5%[46.1 µM] | 7.94µM* | -0.1% | -6.8%
CC(C)C[C@H](NC(=O)c1nc[nH]c1C(=O)NCC(=O)OCc1ccccc1)C(=O)OC(C)(C)C | · | 12.6µM* | 0.5% | ?
CCOc1ccc(C(C)NC(=O)C2CCCC2)cc1 (centres undefined) | 0.9% | -3.0% | -0.1% | 1.2%
O=C(Nc1nc(N2C(=O)c3ccccc3C2=O)n(-c2ccccc2)n1)c1ccccc1 | 1.8% | -42.3% | 2.1% | 4.6%
CC1CCCC2(C1)NC(=S)c1c(sc3c1CCCC3)N2 (centres undefined) | -8.7%[46.1 µM] | 31.6µM* | -1.2% | ?
Cc1cc(C)n2nc(SC(C)C(=O)NC3CCCCC3C)nc2n1 (centres undefined) | · | · | -0.2% | ·
Cc1cc(/C=N/Nc2ncnc(N)c2[N+](=O)[O-])c(C)n1-c1ccccc1 | -11.5% | 6.31µM* | -1.1% | 6.31µM*
O=c1c(CCc2ccccc2)nc2cnc(N3CCOCC3)nc2n1C1CC1 | · | 9.1% | · | -11.1%
O=C(CN1CCCCC1)NNc1nc(-c2ccccc2)c2cc(Br)ccc2n1 | 25.8% | 0.501µM* | -1.5% | 1.58µM*
CN(C(=O)CSc1nc2ccccc2o1)C1CCCCC1 | · | · | 0.1% | ·
NC(=S)c1cc2ccc(O)cc2oc1=O | 5.01µM* | -23.6% | -0.4% | 1.7%
CCn1ccnc1CN(C)Cc1cn(-c2ccc(C)cc2)nc1-c1ccc(F)cc1 | ? | 2.82µM* | 3.2% | 15.8µM*
Cc1c(Cl)cccc1NC(=S)NCCC(c1ccccc1)c1ccccc1 | -57.4% | 0.631µM* | 0.1% | 1.26µM*
CN1/C(=C\C=Nc2ccc3ccccc3c2)C(C)(C)c2ccccc21 | -3.6%[46.1 µM] | 3.16µM* | 0.5% | 4.47µM*
SMILES | NPSR antagonist | RORg inh | B2AR arrestin | Gal4-VP16 FLuc
O=c1c2c(nc3cc(-c4ccc(F)cc4)[nH]n13)CCCC2 | -18.2%[46.1 µM] | 8.91µM* | -0.9% | 11.2µM*
CCc1ccc2c(c1)C(O)(CC(=O)c1cccs1)C(=O)N2 (centres undefined) | 6.2% | 11.7% | 0.3% | -10.0%
Cc1noc(C)c1-c1ccc2ncnc(NCc3cccc(-c4ccccc4)c3)c2c1 | · | 7.8% | 4.4% | ?
COc1cccc(-c2cc(C(=O)N3CCc4ccccc4C3)[nH]n2)c1 | · | 1.12µM* | -0.9% | -11.2%
CN1CCN(C(=S)NC(=O)c2ccc(S(=O)(=O)N3CCOCC3)cc2)CC1 | 10.6% | 10µM* | -0.4% | ?
Cc1ccccc1NC(=S)N1CCN(c2ccccc2Cl)CC1 | · | 7.08µM* | -2.0% | 7.08µM*
C=CCC(Nc1ccco1)c1ccccc1 (centres undefined) | -13.1%[46.1 µM] | 4.0% | 0.0% | 17.8µM*
O=C(CCNC(=O)c1ccc(Cl)cc1)NCc1ccco1 | · | · | -0.6% | ·
COc1c(Br)cc(Br)cc1/C=N/NC(=O)c1ccncc1 | 15.5% | 14.1µM* | -0.4% | -3.4%
COc1ccc2c(c1)O/C(=C\c1ccco1)C2=O | -13.9% | 29.2% | 0.7% | -3.5%

Source: PubChem (National Center for Advancing Translational Sciences (NCATS))
